In PMC11006913:
Changes are numbered by the printed parent chain.

Assays:
Test in all cases: PBM; 200 nM protein, PBS
Conditions in all cases: dsDNA, one strand shown
[1] = target: HOXA4 (Homo sapiens, UniProt Q00056 201-287, W262R)
[2] = target: T1, VENTX (Homo sapiens, UniProt O95231 78-163)
T1 sequence: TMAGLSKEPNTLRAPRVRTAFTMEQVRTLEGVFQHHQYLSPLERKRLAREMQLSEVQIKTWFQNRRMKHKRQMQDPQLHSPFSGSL

[3] = target: HOXA7 (Homo sapiens, UniProt P31268 116-202)
[4] = target: T2, PAX4 (Homo sapiens, UniProt O43316 9-242)
T2 sequence: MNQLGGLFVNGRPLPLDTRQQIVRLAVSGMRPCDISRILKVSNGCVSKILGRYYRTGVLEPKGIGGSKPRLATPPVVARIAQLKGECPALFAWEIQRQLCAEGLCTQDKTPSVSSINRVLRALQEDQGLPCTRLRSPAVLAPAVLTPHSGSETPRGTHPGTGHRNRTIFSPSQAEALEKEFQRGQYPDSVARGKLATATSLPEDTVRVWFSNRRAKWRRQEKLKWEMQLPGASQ

[5] = target: HOXA4 (Homo sapiens, UniProt Q00056 201-287)
HOXA4 (Homo sapiens, UniProt Q00056 201-287), sequence (Q00056 201-287): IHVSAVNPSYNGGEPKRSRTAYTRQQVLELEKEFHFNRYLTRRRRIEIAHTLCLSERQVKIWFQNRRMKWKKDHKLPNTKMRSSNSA

[6] = target: HOXC10 (Homo sapiens, UniProt Q9NYD6 254-340, K271E)
HOXC10 (Homo sapiens, UniProt Q9NYD6 254-340, K271E), sequence (Q9NYD6 254-340 K271E): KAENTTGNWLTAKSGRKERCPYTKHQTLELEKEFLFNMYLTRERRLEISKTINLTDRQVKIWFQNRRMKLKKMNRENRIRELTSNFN

[7] = target: VAX1 (Homo sapiens, UniProt Q5SQQ9 86-172)
VAX1, sequence (Q5SQQ9 86-172): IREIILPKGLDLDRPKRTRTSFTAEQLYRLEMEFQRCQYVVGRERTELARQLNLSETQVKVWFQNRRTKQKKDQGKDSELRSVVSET

[8] = target: T3, PAX4 (Homo sapiens, UniProt O43316 9-242, R227W)
T3 sequence: T2 sequence with R219W

[9] = target: HOXA2 (Homo sapiens, UniProt O43364 129-215, Y150S)
HOXA2 (Homo sapiens, UniProt O43364 129-215, Y150S), sequence (O43364 129-215 Y150S): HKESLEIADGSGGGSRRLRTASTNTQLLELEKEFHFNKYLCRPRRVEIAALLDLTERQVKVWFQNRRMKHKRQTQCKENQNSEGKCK

[10] = target: HOXA7 (Homo sapiens, UniProt P31268 116-202, W177C)
HOXA7 (Homo sapiens, UniProt P31268 116-202, W177C), sequence (P31268 116-202 W177C): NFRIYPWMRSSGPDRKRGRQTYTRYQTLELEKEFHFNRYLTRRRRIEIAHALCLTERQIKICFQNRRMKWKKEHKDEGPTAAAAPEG

[11] = target: HOXA2 (Homo sapiens, UniProt O43364 129-215)
HOXA2 (Homo sapiens, UniProt O43364 129-215), sequence (O43364 129-215): as the sequence (O43364 129-215 Y150S) above, with S22Y counted along it

[12] = target: HOXB6 (Homo sapiens, UniProt P17509 132-218)
HOXB6, sequence (P17509 132-218): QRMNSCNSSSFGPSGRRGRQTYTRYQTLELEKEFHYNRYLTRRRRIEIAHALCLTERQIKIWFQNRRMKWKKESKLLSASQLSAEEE

[13] = target: HOXB9 (Homo sapiens, UniProt P17482 171-250, T197M)
HOXB9 (Homo sapiens, UniProt P17482 171-250, T197M), sequence (P17482 171-250 T197M): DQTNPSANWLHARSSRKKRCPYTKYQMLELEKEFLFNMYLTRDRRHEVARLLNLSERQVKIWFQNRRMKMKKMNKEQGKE

[14] = target: HOXC9 (Homo sapiens, UniProt P31274 178-260, K195R)
HOXC9 (Homo sapiens, UniProt P31274 178-260, K195R), sequence (P31274 178-260 K195R): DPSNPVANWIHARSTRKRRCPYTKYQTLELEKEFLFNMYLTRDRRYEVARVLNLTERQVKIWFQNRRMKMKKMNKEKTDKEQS

[15] = target: HOXC10 (Homo sapiens, UniProt Q9NYD6 254-340)
HOXC10 (Homo sapiens, UniProt Q9NYD6 254-340), sequence (Q9NYD6 254-340): as the sequence (Q9NYD6 254-340 K271E) above, with E18K counted along it

[16] = target: HOXB9 (Homo sapiens, UniProt P17482 171-250)
HOXB9 (Homo sapiens, UniProt P17482 171-250), sequence (P17482 171-250): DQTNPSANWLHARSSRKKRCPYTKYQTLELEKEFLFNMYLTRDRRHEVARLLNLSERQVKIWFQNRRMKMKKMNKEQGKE

[17] = target: HOXC9 (Homo sapiens, UniProt P31274 178-260)
HOXC9 (Homo sapiens, UniProt P31274 178-260), sequence (P31274 178-260): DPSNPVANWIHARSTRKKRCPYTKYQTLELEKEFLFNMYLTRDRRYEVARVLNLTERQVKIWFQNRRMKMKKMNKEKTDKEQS

[18] = target: HOXC9 (Homo sapiens, UniProt P31274 178-260, R193K)
HOXC9 (Homo sapiens, UniProt P31274 178-260, R193K), sequence (P31274 178-260 R193K): as the sequence (P31274 178-260) above, with R16K counted along it

[19] = target: HOXB9 (Homo sapiens, UniProt P17482 171-250, R186Q)
HOXB9 (Homo sapiens, UniProt P17482 171-250, R186Q), sequence (P17482 171-250 R186Q): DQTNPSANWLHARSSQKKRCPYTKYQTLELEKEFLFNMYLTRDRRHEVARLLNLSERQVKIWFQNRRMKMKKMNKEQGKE

[20] = target: HOXC9 (Homo sapiens, UniProt P31274 178-260, R222W)
HOXC9 (Homo sapiens, UniProt P31274 178-260, R222W), sequence (P31274 178-260 R222W): as the sequence (P31274 178-260) above, with R45W counted along it

HOXA7 (Homo sapiens, UniProt P31268 116-202), sequence (P31268 116-202): as the sequence (P31268 116-202 W177C) above, with C62W counted along it
HOXA4 (Homo sapiens, UniProt Q00056 201-287, W262R), sequence (Q00056 201-287 W262R): as the sequence (Q00056 201-287) above, with W62R counted along it

Row | Sequence | binding signal [1] | binding signal [2] | binding signal [3] | binding signal [4] | binding signal [5] | binding signal [6] | binding signal [7] | binding signal [8] | binding signal [9] | binding signal [10] | binding signal [11] | binding signal [12] | binding signal [13] | binding signal [14] | binding signal [15] | binding signal [16] | binding signal [17] | binding signal [18] | binding signal [19] | binding signal [20]
1 | CCTAATTA | 10.7 upbm affinity estimate (log intensity, higher = more binding, comparable within an allelic series) | 13 upbm affinity estimate (log intensity, higher = more binding, comparable within an allelic series) | 11.8 upbm affinity estimate (log intensity, higher = more binding, comparable within an allelic series) | 12.6 upbm affinity estimate (log intensity, higher = more binding, comparable within an allelic series) | 14.2 upbm affinity estimate (log intensity, higher = more binding, comparable within an allelic series) | 11.8 upbm affinity estimate (log intensity, higher = more binding, comparable within an allelic series) | 13.8 upbm affinity estimate (log intensity, higher = more binding, comparable within an allelic series) | 11.2 upbm affinity estimate (log intensity, higher = more binding, comparable within an allelic series) | 10.8 upbm affinity estimate (log intensity, higher = more binding, comparable within an allelic series) | 8.85 upbm affinity estimate (log intensity, higher = more binding, comparable within an allelic series) | 13.2 upbm affinity estimate (log intensity, higher = more binding, comparable within an allelic series) | 12.1 upbm affinity estimate (log intensity, higher = more binding, comparable within an allelic series) |  |  |  |  |  |  |  | 
2 | TATTAGAA |  |  |  | 11.3 upbm affinity estimate (log intensity, higher = more binding, comparable within an allelic series) |  |  |  |  |  |  |  |  |  |  |  |  |  |  |  | 
3 | TAATTAGA | 10.8 upbm affinity estimate (log intensity, higher = more binding, comparable within an allelic series) | 13 upbm affinity estimate (log intensity, higher = more binding, comparable within an allelic series) | 11.5 upbm affinity estimate (log intensity, higher = more binding, comparable within an allelic series) | 12.8 upbm affinity estimate (log intensity, higher = more binding, comparable within an allelic series) | 14.1 upbm affinity estimate (log intensity, higher = more binding, comparable within an allelic series) | 11.8 upbm affinity estimate (log intensity, higher = more binding, comparable within an allelic series) | 13.8 upbm affinity estimate (log intensity, higher = more binding, comparable within an allelic series) | 11.5 upbm affinity estimate (log intensity, higher = more binding, comparable within an allelic series) | 11 upbm affinity estimate (log intensity, higher = more binding, comparable within an allelic series) | 8.87 upbm affinity estimate (log intensity, higher = more binding, comparable within an allelic series) | 13.1 upbm affinity estimate (log intensity, higher = more binding, comparable within an allelic series) | 12 upbm affinity estimate (log intensity, higher = more binding, comparable within an allelic series) | 10.1 upbm affinity estimate (log intensity, higher = more binding, comparable within an allelic series) |  |  |  |  |  |  | 
4 | CCAGGTCC |  | 8.06 upbm affinity estimate (log intensity, higher = more binding, comparable within an allelic series) |  |  |  |  |  |  | 10.5 upbm affinity estimate (log intensity, higher = more binding, comparable within an allelic series) |  | 7.25 upbm affinity estimate (log intensity, higher = more binding, comparable within an allelic series) |  |  |  |  |  |  |  |  | 
5 | AATTAATC | 10.6 upbm affinity estimate (log intensity, higher = more binding, comparable within an allelic series) | 12.3 upbm affinity estimate (log intensity, higher = more binding, comparable within an allelic series) | 11.3 upbm affinity estimate (log intensity, higher = more binding, comparable within an allelic series) | 12.4 upbm affinity estimate (log intensity, higher = more binding, comparable within an allelic series) | 13.9 upbm affinity estimate (log intensity, higher = more binding, comparable within an allelic series) |  |  | 11 upbm affinity estimate (log intensity, higher = more binding, comparable within an allelic series) |  | 8.73 upbm affinity estimate (log intensity, higher = more binding, comparable within an allelic series) |  | 11.6 upbm affinity estimate (log intensity, higher = more binding, comparable within an allelic series) | 10 upbm affinity estimate (log intensity, higher = more binding, comparable within an allelic series) |  |  |  |  |  |  | 
6 | ATTAATAG | 10.6 upbm affinity estimate (log intensity, higher = more binding, comparable within an allelic series) |  | 11.6 upbm affinity estimate (log intensity, higher = more binding, comparable within an allelic series) |  | 13.6 upbm affinity estimate (log intensity, higher = more binding, comparable within an allelic series) | 12 upbm affinity estimate (log intensity, higher = more binding, comparable within an allelic series) | 12.6 upbm affinity estimate (log intensity, higher = more binding, comparable within an allelic series) |  |  | 9.03 upbm affinity estimate (log intensity, higher = more binding, comparable within an allelic series) |  | 12 upbm affinity estimate (log intensity, higher = more binding, comparable within an allelic series) | 10.1 upbm affinity estimate (log intensity, higher = more binding, comparable within an allelic series) | 12.7 upbm affinity estimate (log intensity, higher = more binding, comparable within an allelic series) | 12.2 upbm affinity estimate (log intensity, higher = more binding, comparable within an allelic series) | 11.9 upbm affinity estimate (log intensity, higher = more binding, comparable within an allelic series) | 12.6 upbm affinity estimate (log intensity, higher = more binding, comparable within an allelic series) | 12.6 upbm affinity estimate (log intensity, higher = more binding, comparable within an allelic series) | 11.7 upbm affinity estimate (log intensity, higher = more binding, comparable within an allelic series) | 11.1 upbm affinity estimate (log intensity, higher = more binding, comparable within an allelic series)
7 | AGCAATTA | 10.5 upbm affinity estimate (log intensity, higher = more binding, comparable within an allelic series) | 12.4 upbm affinity estimate (log intensity, higher = more binding, comparable within an allelic series) | 11.7 upbm affinity estimate (log intensity, higher = more binding, comparable within an allelic series) |  | 13.7 upbm affinity estimate (log intensity, higher = more binding, comparable within an allelic series) | 11.8 upbm affinity estimate (log intensity, higher = more binding, comparable within an allelic series) | 12.9 upbm affinity estimate (log intensity, higher = more binding, comparable within an allelic series) |  | 10.8 upbm affinity estimate (log intensity, higher = more binding, comparable within an allelic series) | 8.7 upbm affinity estimate (log intensity, higher = more binding, comparable within an allelic series) | 12.5 upbm affinity estimate (log intensity, higher = more binding, comparable within an allelic series) | 12 upbm affinity estimate (log intensity, higher = more binding, comparable within an allelic series) | 9.96 upbm affinity estimate (log intensity, higher = more binding, comparable within an allelic series) |  |  |  |  |  |  | 
8 | ACTAATTG | 10.5 upbm affinity estimate (log intensity, higher = more binding, comparable within an allelic series) | 12.9 upbm affinity estimate (log intensity, higher = more binding, comparable within an allelic series) |  | 12.1 upbm affinity estimate (log intensity, higher = more binding, comparable within an allelic series) | 13.7 upbm affinity estimate (log intensity, higher = more binding, comparable within an allelic series) |  | 13.3 upbm affinity estimate (log intensity, higher = more binding, comparable within an allelic series) | 10.8 upbm affinity estimate (log intensity, higher = more binding, comparable within an allelic series) | 10.8 upbm affinity estimate (log intensity, higher = more binding, comparable within an allelic series) |  | 12.4 upbm affinity estimate (log intensity, higher = more binding, comparable within an allelic series) |  |  |  |  |  |  |  |  | 
9 | ACAATTAA | 10.5 upbm affinity estimate (log intensity, higher = more binding, comparable within an allelic series) |  | 11.6 upbm affinity estimate (log intensity, higher = more binding, comparable within an allelic series) |  | 13.8 upbm affinity estimate (log intensity, higher = more binding, comparable within an allelic series) | 12 upbm affinity estimate (log intensity, higher = more binding, comparable within an allelic series) |  |  |  | 8.88 upbm affinity estimate (log intensity, higher = more binding, comparable within an allelic series) |  | 11.9 upbm affinity estimate (log intensity, higher = more binding, comparable within an allelic series) | 10.1 upbm affinity estimate (log intensity, higher = more binding, comparable within an allelic series) | 12.5 upbm affinity estimate (log intensity, higher = more binding, comparable within an allelic series) | 12.2 upbm affinity estimate (log intensity, higher = more binding, comparable within an allelic series) | 11.8 upbm affinity estimate (log intensity, higher = more binding, comparable within an allelic series) | 12.6 upbm affinity estimate (log intensity, higher = more binding, comparable within an allelic series) | 12.5 upbm affinity estimate (log intensity, higher = more binding, comparable within an allelic series) | 11.6 upbm affinity estimate (log intensity, higher = more binding, comparable within an allelic series) | 11 upbm affinity estimate (log intensity, higher = more binding, comparable within an allelic series)
10 | CAATTAAA | 10.5 upbm affinity estimate (log intensity, higher = more binding, comparable within an allelic series) | 12.3 upbm affinity estimate (log intensity, higher = more binding, comparable within an allelic series) | 11.8 upbm affinity estimate (log intensity, higher = more binding, comparable within an allelic series) |  | 13.6 upbm affinity estimate (log intensity, higher = more binding, comparable within an allelic series) | 12.3 upbm affinity estimate (log intensity, higher = more binding, comparable within an allelic series) | 12.8 upbm affinity estimate (log intensity, higher = more binding, comparable within an allelic series) |  |  | 8.84 upbm affinity estimate (log intensity, higher = more binding, comparable within an allelic series) |  | 12.1 upbm affinity estimate (log intensity, higher = more binding, comparable within an allelic series) | 10.2 upbm affinity estimate (log intensity, higher = more binding, comparable within an allelic series) | 12.9 upbm affinity estimate (log intensity, higher = more binding, comparable within an allelic series) | 12.5 upbm affinity estimate (log intensity, higher = more binding, comparable within an allelic series) | 12.3 upbm affinity estimate (log intensity, higher = more binding, comparable within an allelic series) | 12.9 upbm affinity estimate (log intensity, higher = more binding, comparable within an allelic series) | 12.8 upbm affinity estimate (log intensity, higher = more binding, comparable within an allelic series) | 12 upbm affinity estimate (log intensity, higher = more binding, comparable within an allelic series) | 11.3 upbm affinity estimate (log intensity, higher = more binding, comparable within an allelic series)
11 | GGCAATTA | 10.5 upbm affinity estimate (log intensity, higher = more binding, comparable within an allelic series) | 12.5 upbm affinity estimate (log intensity, higher = more binding, comparable within an allelic series) | 11.7 upbm affinity estimate (log intensity, higher = more binding, comparable within an allelic series) |  | 13.7 upbm affinity estimate (log intensity, higher = more binding, comparable within an allelic series) | 12 upbm affinity estimate (log intensity, higher = more binding, comparable within an allelic series) | 12.9 upbm affinity estimate (log intensity, higher = more binding, comparable within an allelic series) |  | 10.8 upbm affinity estimate (log intensity, higher = more binding, comparable within an allelic series) | 8.77 upbm affinity estimate (log intensity, higher = more binding, comparable within an allelic series) | 12.5 upbm affinity estimate (log intensity, higher = more binding, comparable within an allelic series) | 12.2 upbm affinity estimate (log intensity, higher = more binding, comparable within an allelic series) | 10.2 upbm affinity estimate (log intensity, higher = more binding, comparable within an allelic series) | 12.6 upbm affinity estimate (log intensity, higher = more binding, comparable within an allelic series) |  | 11.8 upbm affinity estimate (log intensity, higher = more binding, comparable within an allelic series) |  | 12.5 upbm affinity estimate (log intensity, higher = more binding, comparable within an allelic series) | 11.5 upbm affinity estimate (log intensity, higher = more binding, comparable within an allelic series) | 
